From PubChem BioAssay (Tox21)
Results filed as inconclusive are left out. Unmarked numbers belong to inactive results. Calls of active or inactive are those of the source. The call rests on the fitted dose curve; in most records, active means well fitted inhibition curve with a large enough effect in the repeat runs; inconclusive means weak or mixed curves; inactive means no such curve, though single readings can be large or run the other way.

These molecules were tested against Cytochrome P450 3A4 (Homo sapiens) (UniProt P08684) (assay: Cytochrome P450 Family 3 Subfamily A Member 4 (CYP3A4) small molecule antagonists: luciferase reporter qHTS assay (AID 1671201; further: nearly all actives have a fitted effect of over 50% in size)). Conditions: P450-Glo CYP3A4 enzyme, luciferin luminescence, 1 h; series mostly up to 115 µM; activity change, negative = inhibition: at the top concentration.
Text: National Center for Advancing Translational Sciences [NCATS]
U.S. Environmental Protection Agency [EPA]
National Institutes of Environmental Health Sciences [NIEHS]
National Toxicology Program [NTP]
U.S. Food and Drug Administration [FDA]
Cytochrome P450 (CYP) enzymes are membrane-bound hemeproteins that play a key role in metabolism of drugs and xenobiotics. Evaluation of the effect of chemicals on CYP isozymes is useful to minimize the adverse drug reactions and toxicities in drug development process. Tox21 chemicals were tested for their effect on CYP enzyme activities by using P450-Glo (TM) screening systems (Promega Corporation, Madison, WI). These systems provide a luminescent method containing proluciferin substrates and are converted to luciferin products by CYP isozymes. The luciferin products formed are detected with a luciferin detection reagent, and the amount of light produced is proportional to CYP activity. P450-Glo (TM) CYP3A4 screening system (Catalog. No. V9910) was used to detect the compounds that interfere in CYP3A4 activity. The positive control compound used for CYP3A4 assay is ketoconazole (Sigma-Aldrich, St. Louis, MO).
Tox21 Assay Protocol Summary:
Two ul of enzyme-substrate mix was dispensed into medium binding white/solid 1536-well plates (Greiner Bio-One North America Inc., Monroe, NC) using a BioRaptr Flying Reagent Dispenser (FRD, Beckman Coulter, Brea, CA). Compounds dissolved in DMSO and positive control (ketoconazole) were transferred to the assay plates at 23 nl using a Pintool station (Wako, San Diego, CA). The assay plates were incubated at room temperature for 10 min. Then 2 ul of NADPH regeneration solution was added to each well of the assay plates using an FRD and incubated at room temperature for 1 h. The reaction was stopped by adding 4 ul of detection reagent using an FRD and after 20 min incubation at room temperature the luminescence signal was measured using a ViewLux plate reader (Perkin Elmer, Shelton, CT). Data were expressed as relative luminescence units.
On the % scale 0 is the no-effect control and ±100 the full control effect; potency means the concentration at half of the fitted maximal effect.

Chain of Cytochrome P450 3A4 (Homo sapiens) (P08684 whole entry, looked up): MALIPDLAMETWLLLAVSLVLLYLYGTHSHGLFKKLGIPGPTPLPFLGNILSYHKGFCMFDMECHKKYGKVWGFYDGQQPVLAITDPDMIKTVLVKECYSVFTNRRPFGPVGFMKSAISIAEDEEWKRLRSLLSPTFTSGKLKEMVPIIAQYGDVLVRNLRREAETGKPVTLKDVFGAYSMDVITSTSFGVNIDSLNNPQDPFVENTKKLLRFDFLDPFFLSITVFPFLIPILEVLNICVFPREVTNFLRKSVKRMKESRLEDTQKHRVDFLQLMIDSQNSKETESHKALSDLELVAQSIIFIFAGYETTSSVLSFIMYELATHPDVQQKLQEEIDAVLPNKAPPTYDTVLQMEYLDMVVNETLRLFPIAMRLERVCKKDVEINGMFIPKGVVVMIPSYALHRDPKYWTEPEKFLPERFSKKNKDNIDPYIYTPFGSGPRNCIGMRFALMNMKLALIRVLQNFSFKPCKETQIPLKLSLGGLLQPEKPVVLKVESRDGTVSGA

Row | SMILES | activity change, negative = inhibition | Potency
1 | CC1=CC[C@@H](C(C)(C)O)CC1 | 0.677% | –
2 | Cc1cccc2c1ccc1ccccc12 | 8.98% | –
3 | C=CC(=O)OCC(Br)CBr (stereo not given) | -4.7% | –
4 | CCNc1nc(NC(C)(C)C)nc(OC)n1 | 26.9% | –
5 | O=C1OCc2ccccc21 | -23.2% | –
6 | c1ccc(C[P+](c2ccccc2)(c2ccccc2)c2ccccc2)cc1 | 232% | –
7 | C/C=C/C(=O)OCC(C)C | 20% | –
8 | C=CCc1cc(S(=O)(=O)c2ccc(O)c(CC=C)c2)ccc1O | – | 28.3 µM (active)
9 | Cn1c(=O)[nH]c2ncn(C)c2c1=O | -11% | –
10 | CC(O)(c1ccc(Cl)cc1)c1ccc(Cl)cc1 | 34.3% | –
11 | CCc1cccc(CC)c1 | 0.325% | –
12 | CC1(C)[C@H]2CC[C@]1(C)C(=O)C2 | 45.4% | –
13 | C/C(=N\[Si](C)(C)C)O[Si](C)(C)C | 2.2% | –
14 | Nc1ccc(Cl)c([N+](=O)[O-])c1 | -3% | –
15 | Nc1c(Br)cc([N+](=O)[O-])cc1Br | 5.73% | –
16 | O=c1[nH]cccc1O | 0.563% | –
17 | NC(=O)C1CO1 (stereo not given) | -2.21% | –
18 | Oc1ccc2c(c1)CCC2 | 1.14% | –
19 | O=C1C=CC(=O)N1c1cccc(N2C(=O)C=CC2=O)c1 | 19.5% | –
20 | NCc1ccco1 | -1.06% | –

Row | SMILES | activity change, negative = inhibition | Potency
21 | CCOC(=O)C1=NN(c2ccc(Cl)cc2Cl)C(C)(C(=O)OCC)C1 (stereo not given) | – | 35.6 µM (active)
22 | CCN(CC)c1ccc(C=O)cc1 | 7.28% | –
23 | CCOc1ccc([N+](=O)[O-])cc1 | – | 72.1 µM (active)
24 | c1ccc2occc2c1 | 13.4% | –
25 | CCN(CCC#N)c1ccc(N=Nc2ccc([N+](=O)[O-])cc2)cc1 | -10.5% | –
26 | CN1CCN(C)CC1 | -0.795% | –
27 | CCOC(=O)[C@H](O)[C@@H](O)C(=O)OCC | 2.69% | –
28 | CN(C[C@@H](CC[N+]12CCC(C3CCCCC3)(CC1)CC2)c1ccc(Cl)c(Cl)c1)C(=O)c1cc(C(F)(F)F)cc(C(F)(F)F)c1 | – | 2.24 µM (active)
29 | C=Cc1ccc(O)c(OC)c1 | – | 20 µM (active)
30 | CCC(C)(C)c1ccc(CC(C)CN2C[C@@H](C)O[C@@H](C)C2)cc1 (stereo not given in full) | -26.3% [at 52.9 µM] | –
31 | Brc1cc(Br)cc(Br)c1 | 6.06% | –
32 | CCCCCCCCCCCCN1CCCC1=O | 11.8% | –
33 | CC1(C)[C@H](C(=O)OCc2cccc(Oc3ccccc3)c2)[C@@H]1C=C(Cl)Cl | -1.96% | –
34 | O=C(O)C[C@H](O)C[C@H](O)/C=C/c1c(C2CC2)nc2ccccc2c1-c1ccc(F)cc1 | -3.86% [at 23.6 µM] | –
35 | CCC(O)CO (stereo not given) | 4% | –
36 | O[Si](c1ccccc1)(c1ccccc1)c1ccccc1 | 160% | –
37 | CCCCNc1ccc(NCCCC)c2c1C(=O)c1ccccc1C2=O | 15.3% [at 23.6 µM] | –
38 | Nc1cccnc1N | -11.9% | –
39 | Cc1c(Cl)c(=O)oc2cc(O)ccc12 | -4.24% | –
40 | O=C(CCN1CCC(c2ccccc2)C1)c1ccc2c(c1)OCCO2 (stereo not given) | 98.1% [at 52.9 µM] | –
